# POLI inh: DNA polymerase iota (human) inhibition; Pol iota fluorescent replication assay, 10 min; Potency, µM (highest dose often 115 µM), for the others: at the top dose activity, negative = inhibition, most hits filed as inhibitors; 390,000 compounds, 1% hits; AID 588590; further: potency means the concentration at half of the fitted maximal effect
#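 Fluorescent replication assay read twice, at 0 min and 10 min after adding 50 nM (final) substrate. Enzyme (10 nM) and compounds were first incubated 15 min at room temperature; enzyme-free buffer wells were negative controls.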
# POLK inh: blocks human DNA polymerase kappa activity | purified Pol kappa, fluorescent DNA synthesis assay, 10 min | Potency, µM (series often up to 107 µM), for the others: at the top dose activity, negative = inhibition, hits mostly inhibitors | 400,000 compounds, 0.53% hits | AID 588579; further: potency means the concentration at half of the fitted maximal effect; on the % scale 0 is the no-effect control and ±100 the full control effect
# Target sequence (Q9UBT6 whole entry, looked up): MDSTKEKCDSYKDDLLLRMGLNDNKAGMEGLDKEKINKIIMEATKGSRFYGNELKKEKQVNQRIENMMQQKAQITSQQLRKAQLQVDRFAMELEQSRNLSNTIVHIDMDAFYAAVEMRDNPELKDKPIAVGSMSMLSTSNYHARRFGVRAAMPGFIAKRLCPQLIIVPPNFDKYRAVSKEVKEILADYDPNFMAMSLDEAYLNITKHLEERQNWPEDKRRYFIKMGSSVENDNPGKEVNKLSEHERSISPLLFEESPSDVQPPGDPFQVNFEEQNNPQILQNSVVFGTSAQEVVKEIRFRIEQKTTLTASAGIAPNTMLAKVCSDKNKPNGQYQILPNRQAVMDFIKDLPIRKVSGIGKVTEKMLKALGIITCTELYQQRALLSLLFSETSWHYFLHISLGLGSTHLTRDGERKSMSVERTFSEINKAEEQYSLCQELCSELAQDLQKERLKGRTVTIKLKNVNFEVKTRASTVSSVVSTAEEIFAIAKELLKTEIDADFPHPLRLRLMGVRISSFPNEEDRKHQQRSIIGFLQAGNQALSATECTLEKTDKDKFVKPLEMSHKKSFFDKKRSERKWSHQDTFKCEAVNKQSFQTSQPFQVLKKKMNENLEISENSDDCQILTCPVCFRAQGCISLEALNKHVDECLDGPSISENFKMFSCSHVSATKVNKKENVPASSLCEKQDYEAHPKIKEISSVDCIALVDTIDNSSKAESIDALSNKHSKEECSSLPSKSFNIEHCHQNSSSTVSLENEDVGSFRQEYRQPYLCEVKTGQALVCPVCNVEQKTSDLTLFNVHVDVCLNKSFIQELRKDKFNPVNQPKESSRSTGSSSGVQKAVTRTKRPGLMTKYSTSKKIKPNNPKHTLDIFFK
#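 Fluorescent qHTS in 1536-well format: enzyme (10 nM) and compound sat 15 min at room temperature before 50 nM substrate (final) was added. Signal taken at 0 and 10 min; no-enzyme buffer wells were negative controls.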
# POLH inh: DNA polymerase eta (human) inhibition; Q9Y253; recombinant Pol eta, fluorescent DNA replication assay; Potency, µM (titrated, usually from 114 µM), inactives show at the top dose activity change, negative = inhibition, actives largely listed as inhibitors; 390,000 compounds, 1.2% hits; further: potency means the concentration at half of the fitted maximal effect; on the % scale 0 is the no-effect control and ±100 the full control effect
#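 Fluorescent replication assay: 50 nM final substrate added after a 15 min room-temperature compound preincubation with 10 nM enzyme. Signal taken at 0 min and again at 10 min.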
# WRN inhibitor: blocks human WRN helicase; Q14191; WRN helicase unwinding, fluorescent forked duplex, kinetic; Potency, µM (doses to about 114 µM), for the others: top-dose activity change, negative = inhibition, most hits filed as inhibitors; 360,000 compounds, 0.46% hits; AID 651768; further: potency means the concentration at half of the fitted maximal effect; on the % scale 0 is the no-effect control and ±100 the full control effect; nearly all actives have a fitted effect of over 55% in size
#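 WRN at 20 nM final was preincubated with compound for 15 min at room temperature; reaction started with 100 nM forked duplex oligonucleotide carrying fluorophore and quencher plus 2 mM ATP (final). Unwinding followed kinetically by red fluorescence (ex 525/em 598 nm).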
# POLB inh: DNA polymerase beta (human) inhibition | P06746 | Pol beta primer extension/strand displacement, fluorescence kinetic | Potency, µM (series often up to 114 µM), inactives show at the highest dose activity change, negative = inhibition, most hits filed as inhibitors | 340,000 compounds, 1.3% hits | AID 485314; further: potency means the concentration at half of the fitted maximal effect; on the % scale 0 is the no-effect control and ±100 the full control effect
#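 Kinetic readout of DNA synthesis with strand displacement by Pol beta. Compound and 10 nM enzyme sit 15 min at room temperature; 50 nM substrate starts the reaction, read immediately and at 10 min.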
# PI5P4Ka inh: PI5P4K alpha (human) kinase inhibition | P48426 | AID 652105 | PI5P4Kalpha enzyme, ADP-Glo luminescence, 60 min; hits give low values | 330,000 compounds, 1.2% hits | max response, %; active means max response of -50% or lower; inconclusive means between -30% and -50%; inactive means -30% or higher; further: value at the top dose of about 77 µM; on the % scale 0 is the no-effect control and ±100 the full control effect
#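 Single end-point luminescence (ADP-Glo) quantified ADP from PI5P4Kalpha turnover; ATP 5 microM final, 1 h at RT, 0.1% CHAPS and 0.28 mM EGTA in HEPES pH 7.4.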
# * marks the source's active call; other numbers are inactive results; u = inconclusive; x = no result given; ! = not confirmed by another sample; [ ] = remark or other dose. Only some compounds are listed: those with a hit (about 2.8% of all), similar ones and a draw of the others. Unless noted, the call rests on the fitted dose curve; in most records, active means well fitted curve in the direction sought with a large enough effect; inconclusive means small, poorly fitted or top-dose-only effect, or another doubt; inactive means no such curve, though single readings can be large; an effect the other way counts as inactive or inconclusive.
SMILES,POLI inh,POLK inh,POLH inh,WRN inhibitor,POLB inh,PI5P4Ka inh
CC(=O)O[C@H]1C[C@H](O[C@H]2[C@@H](O)CC(O[C@H]3[C@@H](O)C[C@H](O[C@H]4CC[C@@]5(C)[C@H](CC[C@@H]6[C@@H]5CC[C@]5(C)[C@@H](C7=CC(=O)OC7)CC[C@]65O)C4)O[C@@H]3C)O[C@@H]2C)O[C@H](C)[C@H]1O[C@@H]1O[C@H](CO)[C@@H](O)[C@H](O)[C@H]1O (stereo not given in full),x,5%[19.4 µM],x,x,x,x
C[C@]12CC[C@@H]3c4cc(O)c(O)cc4CC[C@H]3[C@@H]1CC[C@@H]2O,-22%,-13%,5%,-6%,u,-62*
CCCCCCCCn1sccc1=O,u,14%,0%,-4%,x,-77*
O=C1c2cccc(O)c2C(=O)c2c(O)cc(CO)cc21,u,-6%,-22%,-19%,x,-2
C(=C\c1ccccc1)/CN1CCN(CCOC(c2ccccc2)c2ccccc2)CC1,x,0%[19.4 µM],x,x,x,x
O=C1NC(=O)C(=Cc2coc3ccc(O)cc3c2=O)C(=O)N1,u,0%,u,-14%,18%,-73*
CCC1C(=O)OC[C@H]1Cc1cncn1C (stereo not given in full),x,-8%[60.1 µM],x,x,x,x
O=C1NC(=S)N(c2ccc(Cl)cc2)C(=O)/C1=C/N1CCN(C(=O)c2ccco2)CC1,u,-4%,-13%,-30%,-2%,-23
C[C@@H]([C@@H](O)c1ccccc1)N(C)C(=O)Cc1ccccc1,30%,-15%,-17%,1%,x,0
CC(C)c1ccc(N2C(=O)NC(=O)/C(=C/c3cnc(-c4ccccc4)nc3)C2=O)cc1,2%,-11%,-2%,50µM*,8%,-54*
CC(C)c1ccc(Cc2cn3cc(-c4cc5ccccc5oc4=O)nc3s2)cc1,49%,5%,-16%,x,-1%,x
O=C(N/N=C/c1c(O)n(CCC2=CCCCC2)c(=O)[nH]c1=O)c1ccccc1,2%,-7%,-12%,-29%,0%,-60*
O=c1[nH]c(=O)n(Cc2ccco2)c(O)c1C=NCc1cccs1,-24%[58.9 µM],u,u,-15%,-1%,x
Cc1ccc(-c2nc(N(C)C3CCN(C)CC3)c3ccccc3n2)cc1,u,-8%,1%,-12%,28µM*,x
C=C1C(=O)OC2CC(C)C3C=CC(=O)C3(C)C(O)C12 (stereo not given),u,-4%,u,-31%,x,3
Oc1c(Br)c(Br)c(Br)c(Br)c1Br,u,u,u,-29%,x,-60*
CC[C@H](C)[C@H](NC(=O)[C@H](CO)NC(=O)[C@H](CC(N)=O)NC(=O)[C@H](CC(C)C)NC(=O)[C@H](Cc1ccc(O)cc1)NC(=O)[C@H](CCCCN)NC(=O)[C@H](CCCCN)NC(=O)[C@@H](NC(=O)[C@H](C)NC(=O)[C@H](CCSC)NC(=O)[C@H](CCC(N)=O)NC(=O)[C@H](CCCCN)NC(=O)[C@H](CCCNC(=N)N)NC(=O)[C@H](CC(C)C)NC(=O)[C@H](CCCNC(=N)N)NC(=O)[C@@H](NC(=O)[C@H](Cc1ccc(O)cc1)NC(=O)[C@H](CC(N)=O)NC(=O)[C@H](CC(=O)O)NC(=O)[C@@H](NC(=O)[C@H](Cc1ccccc1)NC(=O)[C@@H](NC(=O)[C@H](C)NC(=O)[C@H](CC(=O)O)NC(=O)[C@H](CO)NC(=O)[C@@H](N)Cc1cnc[nH]1)C(C)C)[C@@H](C)O)[C@@H](C)O)C(C)C)C(=O)N[C@@H](CC(C)C)C(=O)N[C@@H](CC(N)=O)C(N)=O,x,18%[60.1 µM],x,x,x,x
O=[N+]([O-])c1cc(C(F)(F)F)c(Cl)c([N+](=O)[O-])c1Nc1ncc(C(F)(F)F)cc1Cl,u,-31%,x,x,x,x
O=c1[nH]c(=O)n(Cc2ccco2)c(O)c1/C=N/N1CCCCCC1,142%,-17%,-3%,-8%,3%,1
O=C1NC(=O)N(CCc2ccc(F)cc2)C(=O)/C1=C\C=C\c1ccccc1,3.2µM*,-11%,-11%,-18%,-1%,-4
O=C1OC(c2ccc(O)c(S(=O)(=O)O)c2)(c2ccc(O)c(S(=O)(=O)O)c2)c2c(Br)c(Br)c(Br)c(Br)c21,x,28µM*,x,x,x,x
CCCCNC(=O)c1c(N)n(CCCOC)c2nc3ccccc3nc12,2.5µM*,-18%,-7%,-8%,18%,x
Cc1ccc(NC(=O)Cn2c(=O)oc3cc(S(=O)(=O)N4CCCCCC4)ccc32)cc1Cl,-14%,-15%[60.1 µM],6%,x,u,x
Cc1nn2c(=O)cc(COC(=O)c3ccccc3NC(=O)c3cccs3)nc2s1,4%,-3%[60.1 µM],89µM*,x,21%,x
CCC(=O)Nc1ccccc1,6%,-2%,-7%,1%,24%,-4
SMILES,POLI inh,POLK inh,POLH inh,WRN inhibitor,POLB inh,PI5P4Ka inh
CCOC(=O)N1CCCN(/[N+]([O-])=N/Oc2ccc([N+](=O)[O-])cc2[N+](=O)[O-])CC1,u,0%,x,x,x,x
COCCNC(=O)c1c(NC(=O)c2ccc(Br)o2)n(Cc2ccccc2)c2nc3ccccc3nc12,u,-10%,-19%,-19%,-2%,0
Cc1[nH]ccc2c1[nH]c1cc(=O)ccc12,-19%,u,-16%,18%,u,0
CCOc1ccc(C=C2C(=O)NC(=S)NC2=O)cc1OCC,u,-12%,4%,u,x,u
C[N+]1(C)C2CC[C@H]1CC(OC(=O)C(CO)c1ccccc1)C2 (stereo not given in full),17%,6%,-9%,-3%,x,1
Cc1ccccc1-n1c(O)c(/C=N/NC(=O)c2ccccc2O)c(=O)[nH]c1=S,u,-25%,-19%,-11%,11%,-69*
O=[N+]([O-])c1cc(O)c(O)c([N+](=O)[O-])c1,u,16µM*!,u,-7%,5%[57.1 µM],-23
COc1ccc(CNC(=O)Cn2c(=O)nc(-c3ccccc3F)c3cc(Cl)ccc32)cc1,9%,-9%[60.1 µM],u,x,4%,x
Cc1cc(C)cc(N2C(=O)NC(=O)/C(=C/c3cccn3-c3ccc(Cl)cc3)C2=O)c1,u,-5%,79µM*,-15%[11.6 µM],12%,-26
C=CCN1C(=O)NC(=O)/C(=C/C=C/c2ccccc2)C1=O,69%,-4%,-13%,u,-11%,u
CCCCCCCCCC[n+]1cccc([C@@H]2CCCN2C)c1,x,14%[60.1 µM],x,x,x,x
C=C1C(=O)O[C@H]2[C@H]1[C@H](OC(=O)CC(=O)O[C@@H]1C[C@@H](C)[C@@H]3C=CC(=O)[C@@]3(C)[C@H]3OC(=O)C(=C)[C@H]13)C[C@@H](C)[C@H]1C=CC(=O)[C@]12C,50µM*,79µM*,20µM*,u,50µM*,-17
CCC(C)N1C(=O)/C(=C\c2ccc(N3CCCCCC3)cc2)C(=O)NC1=S (stereo not given),87%,-13%,6%,u,-23%,-58*
CCCCOc1ccc(C(C)=O)cc1Cc1c(O)[nH]c(=S)[nH]c1=O,-5%,6%,1%,5%,4%,-14
CC1(C)C[C@H]2C=C(C=O)[C@]3(C=O)C[C@]3(C)[C@H]2C1,45µM*,u,-10%,-2%,20µM*,-19
CCCCC/C=C\C/C=C\C/C=C\C/C=C\CCCC(=O)NCc1ccoc1,x,7.9µM*,x,x,x,x
NC(=O)OCCCc1ccccc1,u,0%,-5%,-2%,x,2
O=c1cc(C2CCNCC2)[nH][nH]1,0.89µM*,0%,14%,5%,3%,-4
N#C/C(=C/c1ccc(O)c(O)c1)C(N)=S,x,1.7µM*,x,x,x,x
CCOP(=O)(C1=C(O)C(=O)C(C(C)(C)C)=CC1=O)c1ccccc1 (stereo not given),32µM*,-8%,-5%,u,-11%,-17
O=c1c2ccccc2[se]n1-c1ccccc1,u,10%[60.1 µM],-6%,-17%[11.6 µM],3.2µM*!,-91*
CNc1cc(Cl)c2nonc2c1[N+](=O)[O-],10µM*,-25%,-13%,u,89µM*,2
